Measurements published in publication PMC4336329 (PLoS ONE, 2015).
The campaign covered roughly 310,000 compounds. About 14,000 (4.5%) showed an effect of 50% or more. The effect is printed as a negative number. The sample holds strong results, similar compounds and a random draw of the others, so the mix is not that of the screen.

target: human ether-à-go-go-related gene (hERG) potassium channel (human, UniProt Q12809); assay: primary screen, population patch clamp on CHO cells stably expressing hERG; higher = less effect of the substance
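Also: peak tail current of the secondary pulse compared with the same well before compound.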

human ether-à-go-go-related gene (hERG) potassium channel, sequence (Q12809 whole entry, looked up): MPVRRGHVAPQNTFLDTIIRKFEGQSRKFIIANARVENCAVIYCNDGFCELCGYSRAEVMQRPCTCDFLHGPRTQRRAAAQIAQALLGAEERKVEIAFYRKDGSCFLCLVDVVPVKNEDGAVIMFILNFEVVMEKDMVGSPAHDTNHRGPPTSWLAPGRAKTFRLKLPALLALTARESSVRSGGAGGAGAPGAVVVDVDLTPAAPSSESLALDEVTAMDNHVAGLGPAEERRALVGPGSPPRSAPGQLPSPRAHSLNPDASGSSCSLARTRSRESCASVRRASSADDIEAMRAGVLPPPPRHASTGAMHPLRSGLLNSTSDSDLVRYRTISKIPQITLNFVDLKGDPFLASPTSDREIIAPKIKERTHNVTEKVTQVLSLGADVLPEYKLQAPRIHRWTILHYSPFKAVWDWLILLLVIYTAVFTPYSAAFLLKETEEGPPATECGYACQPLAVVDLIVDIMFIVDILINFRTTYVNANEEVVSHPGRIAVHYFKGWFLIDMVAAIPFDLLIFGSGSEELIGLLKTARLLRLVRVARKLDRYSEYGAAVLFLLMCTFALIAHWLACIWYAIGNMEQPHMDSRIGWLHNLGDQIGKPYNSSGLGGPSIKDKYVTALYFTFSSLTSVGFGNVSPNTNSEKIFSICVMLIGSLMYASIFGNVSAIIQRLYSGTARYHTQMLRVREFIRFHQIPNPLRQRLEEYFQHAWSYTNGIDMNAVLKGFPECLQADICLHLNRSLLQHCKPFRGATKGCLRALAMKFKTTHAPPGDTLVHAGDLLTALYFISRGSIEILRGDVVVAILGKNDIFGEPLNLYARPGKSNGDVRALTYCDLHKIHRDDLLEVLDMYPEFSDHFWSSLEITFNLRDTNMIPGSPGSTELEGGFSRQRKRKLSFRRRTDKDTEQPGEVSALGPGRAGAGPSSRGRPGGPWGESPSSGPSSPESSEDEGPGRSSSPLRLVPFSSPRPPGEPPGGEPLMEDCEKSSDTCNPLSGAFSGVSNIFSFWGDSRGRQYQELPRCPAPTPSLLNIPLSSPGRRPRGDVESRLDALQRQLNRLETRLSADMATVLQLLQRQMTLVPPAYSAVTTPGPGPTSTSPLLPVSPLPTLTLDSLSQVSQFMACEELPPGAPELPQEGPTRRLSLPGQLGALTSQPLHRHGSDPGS

| Compound | hERG current change (%, negative = inhibition) at 10uM |
| --- | --- |
| CCN(CC(=O)NCc1cccs1)C(=O)c1ccc([N+](=O)[O-])o1 | -33.8% |
| N#CC(C#N)=C1C=CC=CN1/C(=C\c1ccco1)C(=O)c1ccccc1 | -57.8% |
| Cc1ccc(C)c(NC(=O)COC(=O)CCCN=C2NS(=O)(=O)c3ccccc32)c1 | 4.55% |
| CCN1C(=O)[C@H]2[C@@H](c3ccc(C)cc3)N3C(=O)N(c4ccc(C(F)(F)F)cc4)C(=O)[C@@]3(CC(C)C)[C@H]2C1=O | 14.6% |
| CCOC(=O)C1CCCN(C(=O)c2cc(S(=O)(=O)N3CCCCCC3)ccc2OC)C1 (centres unmarked) | -17.4% |
| Cc1cccc(C(=O)NNS(=O)(=O)c2ccccc2[N+](=O)[O-])c1 | 1.16% |
| CC(=O)N1CC(=O)Nc2ccc(C)cc2C1c1ccccc1 (centres unmarked) | 14.7% |
| Cc1cccc(OCCCC(=O)Nc2ccc(S(=O)(=O)N3CCCC3)cc2)c1 | -21.3% |
| CC(C)c1nc2cc(C(=O)N(C)Cc3ccc(F)cc3)ccc2o1 | 1.04% |
| CN1/C(=C/c2cccc[n+]2CCO)Sc2ccccc21.[I-] | 12.4% |
| O=c1c2ccccc2ncn1-c1ccc([N+](=O)[O-])c(C(F)(F)F)c1 | -3.74% |
| O=C(CSc1nc2ccccc2c(=O)n1Cc1ccco1)c1ccc(F)cc1 | 9.22% |
| CN(C)c1ccc(NC(=O)C2C3C=CC(C3)C2C(=O)O)cc1 (centres unmarked) | 7.65% |
| CCOc1ccc(CN2CCNC(=O)C2CC(=O)NCc2cc(C)n(C)n2)cc1 (centres unmarked) | -1.95% |
| CC(=O)Nc1ccc(C(=O)N2CCN(S(=O)(=O)c3ccc4c(c3)OCCCO4)CC2)cc1 | 5.45% |
| CC(C)(C)c1cc(C(=O)NNc2cccc(Cl)c2)n(Cc2ccccc2)n1 | -4.28% |
| COc1ccc(O)c(CN2CCC(n3nccc3NC(=O)CCOc3ccccc3)CC2)c1 | -60.4% |
| COc1cccc(OC)c1OCCCNC1CCCC1.O=C(O)C(=O)O | -7.84% |
| CC(C)[C@H](NC(=O)NCCc1ccc(Cl)cc1)C(=O)O | 5.9% |
| CC[n+]1c(/C=C2/C=C(C)CC(C)C2)sc2ccccc21.[I-] (centres unmarked) | -3.25% |
| COc1ccc(CN2CCN(c3ncnc4scc(-c5ccc(F)cc5)c34)CC2)cc1 | -65.8% |
| O=C(Nc1ccccc1N1CCCC1)C1CC(=O)N(Cc2ccccc2)C1 (centres unmarked) | -44.4% |

| Compound | hERG current change (%, negative = inhibition) at 10uM |
| --- | --- |
| CCOC(=O)c1cnc2ccc(C)cc2c1NCCO | -66.4% |
| COc1cccc(CNCc2ccc3c(c2)OCO3)c1.O=C(O)C(=O)O | 13.7% |
| Cc1c(C)n(Cc2ccccc2)c2ncnc(NCCCN(C)C)c12 | -28.4% |
| CN(C)/C=C/C(=O)c1ncc(C(F)(F)F)cc1Cl | 8.95% |
| CC(C)Oc1cccc(-c2cc(C(=O)NN3CCOCC3)c3ccccc3n2)c1 | -60.8% |
| Cc1cc(OCC(=O)NCc2cccnc2)c2c3c(c(=O)oc2c1)CCCC3 | -40.1% |
| Cc1nc2ccccc2c2oc(C(=O)N3CCC(N4CCCCC4)CC3)cc12 | -38.8% |
| COc1ccc(S(=O)(=O)NCc2ccncc2)cc1NC(=O)c1ccccc1F | 18.7% |
| O=C(Nc1ccc(C(F)(F)F)cc1)C1CCCN1S(=O)(=O)c1cccc2cccnc12 (centres unmarked) | -51.9% |
| CCOc1ccc(S(=O)(=O)N(CC(=O)NCc2cccnc2)c2ccc(C)cc2)cc1 | -66.9% |
| O=C(c1cc(COc2ccc(F)cc2Cl)on1)N1CCCCCC1 | -3.89% |
| O=C(CN1CCN(Cc2ccccc2)CC1)N1N=CCC1c1ccccc1 (centres unmarked) | -1.06% |
| CCCn1c(SCc2cc(=O)[nH]c3ccccc23)nc2c1c(=O)n(C)c(=O)n2C | -7.61% |
| COc1ccc(-c2cn3cccc(C)c3n2)cc1F | -61.7% |
| CN1CCC(N(C)C(=S)NC(=O)c2cc(-c3cccc(Br)c3)nc3ccccc23)CC1 | -15.3% |
| Clc1ccc(SCCCCn2ccnc2)cc1 | -53% |
| O=C1C(=O)N(c2ccccn2)C(c2ccc(Br)cc2)/C1=C(/O)c1ccc(Br)cc1 (centres unmarked) | -47.8% |
| COc1ccc(C2C(C#N)=C(N)N(c3sc4c(c3C#N)CCCC4)C3=C2C(=O)CC(C)(C)C3)cc1 (centres unmarked) | -2.99% |
| CC1CN=C(Nc2ccccc2)S1 (centres unmarked) | 7.23% |
| CCOC(=O)c1ccc(N2Cc3ccccc3C2=N)cc1 | -61.3% |
| CCC(=NCCN1CCOCC1)c1c(O)n(C2CCCCC2)c(=O)[nH]c1=O | -6.76% |
| Cc1cc(N2CCCC2)nc2c(C)cccc12 | -21.6% |

| Compound | hERG current change (%, negative = inhibition) at 10uM |
| --- | --- |
| Cc1ccc(Cn2c(Sc3nccc(C)n3)nc3c2c(=O)[nH]c(=O)n3C)cc1 | -8.13% |
| CN(C)/N=C/c1ccc(OS(=O)(=O)c2ccccc2)cc1 | 8.55% |
| CCOc1ccc2[nH]c(=O)c(CN(CCO)C(=O)c3ccc(OC)c(OC)c3)cc2c1 | -0.583% |
| O=[N+]([O-])c1ccc(Sc2ncc3ccccn23)nc1 | -51.6% |
| CN(C)c1ccc(C(CC(=O)O)C(=O)O)cc1 (centres unmarked) | 14.4% |
| CCC1(c2ccccc2)NC(=O)N(CC(=O)Nc2ccc(Cl)c(S(=O)(=O)N3CCCCC3)c2)C1=O (centres unmarked) | 12.4% |
| CC(C)Oc1ccc(C(=O)NC2CCCCC2)cc1 | 10.3% |
| O=C1[C@H]2[C@@H](C(=O)N1c1cccc3ccccc13)C1(C(=O)c3ccccc3C1=O)N1CCC[C@@H]21 | -69% |
| COc1cccc(-c2nnc3n2N=C(c2cccc(Br)c2)CS3)c1 | 6.32% |
| CC(=O)c1ccc(S(=O)(=O)N2CCC(Oc3ccc(-n4cnnn4)cc3)CC2)cc1 | 21.9% |
| COc1ccc(NC(=O)CCS(=O)(=O)c2ccc3c(c2)CCCN3C(C)=O)cc1 | 9.92% |
| O=C1NC(=O)C(CCc2ccncc2)(CCc2ccncc2)C(=O)N1CCc1ccccc1 | -71.7% |
| O=C(Nc1ccc(Cl)cc1)Nc1nc(-c2ccccc2)cs1 | 11.3% |
| O=C(COc1ccc(Br)cc1)N1CCN(c2ccc([N+](=O)[O-])c(N3CCCCC3)c2)CC1 | -14.1% |
| COC(=O)c1ccc(CN2CCC(n3nccc3NC(=O)C3CCCC3)CC2)cc1 | -67.7% |
| COc1cccc(/C=C2\SC(=S)N(CCC(=O)NCCc3ccc(O)cc3)C2=O)c1 | 3.18% |
| CC(=O)Nc1ccc(/C=N/N2C(=O)NC(C)(c3ccc(OC(F)F)cc3)C2=O)cc1 (centres unmarked) | -10.5% |
| O=C(Nc1ccc(C(=O)NCCCN2CCN(c3ccc(F)cc3)CC2)cc1)C1=CSCCO1 | -54% |
| Oc1ccc(/C=N/NC2=NCCCCC2)cc1 | -16.2% |
| CCOc1ccccc1C1CC(=O)NC(SCC(=O)Nc2nccs2)=C1C#N (centres unmarked) | -0.586% |
| Clc1ccc(CN2CCC(c3ccccc3)CC2)cc1 | -59.1% |
| Cc1ccc(S(=O)(=O)N2CCN(C)CC2)c2nsnc12 | 24.1% |

| Compound | hERG current change (%, negative = inhibition) at 10uM |
| --- | --- |
| O=C(CSc1nc2c(sc3ccccc32)c(=O)n1CCO)NCC1CCCO1 (centres unmarked) | -3.42% |
| NN/C(=C\[N+](=O)[O-])Nc1ccc(Cl)cc1 | 13.6% |
| COc1ccc(-n2c(SC3CCOC3=O)nc3ccccc3c2=O)cc1OC (centres unmarked) | -4.64% |
| Cc1ccc(Cl)cc1NC(=S)N(CCN(C)C)Cc1cccs1 | -0.292% |
| CCOc1cccc(C=NCCc2ccc(OC)c(OC)c2)c1O | 12.4% |
| COc1ccc(C(=O)Nc2ccc(N3CCN(Cc4ccccc4)CC3)cc2)cc1 | -4.78% |
| Cc1cc(-c2nn(-c3ccccc3F)cc2CN2CCCC(O)C2)c(C)s1 (centres unmarked) | -9.16% |
| Cn1cc(CN2CCC(n3nccc3NC(=O)CCOc3ccccc3)CC2)cn1 | 17.1% |
| CC(C)c1ccc(NC(=O)CNC(=O)Cn2cnc3ccccc3c2=O)cc1 | 3.21% |
| O=c1c2ccccc2nc(/C=C/c2ccc3c(c2)OCO3)n1-c1ccccc1 | -26% |
| Cc1cccc(C)c1NC(=O)CN(C)C(=O)c1ccc(-c2cccc(C(F)(F)F)c2)o1 | -12.5% |
| CCc1ccc(-c2nnn(Cc3nc4ccccc4s3)n2)cc1 | -10.3% |
| Nc1nnc(CSCc2ccc(Cl)cc2Cl)s1 | 0.235% |
| O=C(NC1(Cc2ccccc2)CCN(CCc2cccs2)C1=O)c1ccccc1 (centres unmarked) | -1.81% |
| N=c1c(S(=O)(=O)c2ccc(Br)cc2)cc2c(=O)n3ccccc3nc2n1C1CCCC1 | 9.15% |
| c1ccc2[nH]c(SCc3cscn3)nc2c1 | 2.76% |
| c1ccc(Cn2c(NCc3ccco3)nc3ccccc32)cc1 | -51% |
| Cc1ccc(C(=O)N2CCN(c3ccccc3)CC2)cc1NC(=O)c1ccco1 | -45.7% |
| O=C(COc1ccc(-c2ccccc2)cc1)N1CCCC1 | -54.5% |
| COCCNC(=O)c1cccc(OC2CCN(Cc3ccccc3OC(F)F)CC2)c1 | 2.5% |
